Laboratory results reported in PubChem BioAssay (NCI).
About 79,000 compounds went through this panel and 15% of them were active in at least one assay; those are over-represented in the sample as a whole. Active and inactive are the calls of the source. Rule as the data show it: active = growth inhibition above about 70%; inactive = the rest.

Assays:
[1] = NCI Yeast Anticancer Drug Screen. Data for the rad52 strain (AID 147);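 also: 0% = growth of vehicle-treated control cultures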; details: S. cerevisiae rad52 mutant growth inhibition, stronger effect = higher value
Outline: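 Vehicle-treated cultures served as the reference for growth inhibition of compound-exposed yeast bearing a DNA repair mutation.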

[2] = NCI Yeast Anticancer Drug Screen. Data for the wt1 strain (AID 149);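 also: 0% = growth of vehicle-treated wt1 cultures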; details: S. cerevisiae wt1 strain (SPY 50644) growth inhibition, stronger effect = higher value
Outline: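 wt1 strain grown with compound or vehicle; inhibition taken from the growth difference.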

[3] = NCI Yeast Anticancer Drug Screen. Data for the rad50EPP+ strain (AID 151);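 also: 0% = growth of vehicle-treated control cultures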; details: S. cerevisiae rad50 mutant strain, stronger effect = higher value
Outline: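 In this screen, rad50EPP+ yeast were exposed to compounds. Growth inhibition was scored against vehicle-treated controls.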

[4] = NCI Yeast Anticancer Drug Screen. Data for the mgt1 strain (AID 153); details: S. cerevisiae mgt1 mutant growth inhibition, stronger effect = higher value
Outline: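 mgt1 strain exposed; growth vs vehicle control recorded as inhibition.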

[5] = NCI Yeast Anticancer Drug Screen. Data for the rad50 strain (AID 155);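 also: 0% = growth of vehicle-only cultures of the same strain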; details: S. cerevisiae rad50 strain growth inhibition, stronger effect = higher value
Outline: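 DNA repair mutant yeast, compound exposure, growth read-out; inhibition is taken relative to vehicle.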

[6] = NCI Yeast Anticancer Drug Screen. Data for the mec2-1 strain (AID 157); details: S. cerevisiae mec2-1 strain, stronger effect = higher value
Outline: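 Vehicle-treated cultures served as reference for growth inhibition of compound-exposed mec2-1 yeast.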

[7] = NCI Yeast Anticancer Drug Screen. Data for the rad14 strain (AID 159);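 also: 0% = growth of vehicle-treated control cultures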; details: S. cerevisiae rad14 strain growth inhibition, stronger effect = higher value
Outline: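 DNA repair-defective yeast, compound-exposed; % growth inhibition derived by comparison with vehicle-treated controls.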

[8] = NCI Yeast Anticancer Drug Screen. Data for the sgs1 mgt1 strain (AID 161);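 also: 0% = growth of cultures given vehicle only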; details: S. cerevisiae sgs1 mgt1 strain, stronger effect = higher value
Outline: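 Test agents were incubated with a DNA-repair-mutant yeast strain. Growth was then read and compared against vehicle-treated controls.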

[9] = NCI Yeast Anticancer Drug Screen. Data for the cln2 rad14 strain (AID 165);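 also: 0% = growth equal to vehicle treated cultures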; details: S. cerevisiae cln2 rad14 strain, stronger effect = higher value
Outline: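 Each compound was tested on cln2 rad14 yeast. Inhibition of growth was calculated against vehicle-exposed controls.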

[10] = NCI Yeast Anticancer Drug Screen. Data for the bub3 strain (AID 167); details: S. cerevisiae bub3 mutant strain, stronger effect = higher value
Outline: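 In this screen, a yeast mutant lacking normal mitotic checkpoint function is challenged with compound. Relative growth versus vehicle gives the inhibition value.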

[11] = NCI Yeast Anticancer Drug Screen. Data for the wt2 strain (AID 169);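 also: 0% = growth of vehicle-treated yeast cultures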; details: S. cerevisiae wt2 strain growth inhibition, stronger effect = higher value
Outline: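 Inhibition of yeast growth was determined after compound treatment, normalised to controls receiving only vehicle.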

[12] = NCI Yeast Anticancer Drug Screen. Data for the mlh1 strain (AID 171);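 also: 0% = growth of vehicle-treated control cultures of the same strain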; details: S. cerevisiae mlh1 strain growth inhibition, stronger effect = higher value
Outline: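 Vehicle-normalised growth inhibition of a repair- or checkpoint-altered yeast strain following compound treatment.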

[13] = NCI Yeast Anticancer Drug Screen. Data for the sgs1 strain (AID 173);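 also: 0% = growth of vehicle-only control cultures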; details: S. cerevisiae sgs1 mutant, stronger effect = higher value
Outline: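 Screen format: yeast with repair or checkpoint alterations, compound exposure, growth read relative to vehicle.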

[14] = NCI Yeast Anticancer Drug Screen. Data for the mlh1 rad18 strain (AID 175); details: S. cerevisiae mlh1 rad18 strain growth inhibition, stronger effect = higher value
Outline: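 Vehicle-treated cultures served as the reference for growth inhibition in a yeast strain carrying DNA damage repair alterations exposed to each compound.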

[15] = NCI Yeast Anticancer Drug Screen. Data for the rad18 strain (AID 177); details: S. cerevisiae rad18 mutant growth inhibition, stronger effect = higher value
Outline: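 Test articles were incubated with altered yeast defective in DNA damage repair. Results are given as inhibition of growth versus vehicle.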

[16] = at 5.0 µM (retest, dose inferred, filed as 0.5)
[17] = at 50.0 µM (retest, dose inferred, filed as 5.0)

Measured: growth inhibition

C=C1N(C)c2ccc(Cl)cc2C1(C)C
inactive: [1]; at 1.2 µM -26% | [1]; at 3.7 µM -25% | [1]; at 11.0 µM -38% | [1]; at 33.0 µM -7% | [2]; at 1.2 µM -37% | [2]; at 3.7 µM -28% | [2]; at 11.0 µM -30% | [2]; at 33.0 µM -21% | [3]; at 1.2 µM -5% | [3]; at 3.7 µM -7% | [3]; at 11.0 µM -23% | [3]; at 33.0 µM -18% | [3]; at 100.0 µM -6% | [4]; at 1.2 µM -23% | [4]; at 3.7 µM 0% | [4]; at 11.0 µM 0% | [4]; at 33.0 µM 29% | [5]; at 1.2 µM 4% | [5]; at 3.7 µM -22% | [5]; [16] 68% | [5]; at 11.0 µM -26% | [5]; at 33.0 µM 20% | [6]; at 1.2 µM -3% | [6]; at 3.7 µM 4% | [6]; at 11.0 µM -8% | [6]; at 33.0 µM 19% | [7]; at 1.2 µM -33% | [7]; at 3.7 µM -37% | [7]; at 11.0 µM -23% | [7]; at 33.0 µM 12% | [8]; [16] -6% | [9]; [16] 64% | [10]; at 1.2 µM 18% | [10]; at 3.7 µM 28% | [10]; [16] -1% | [10]; at 11.0 µM 5% | [10]; at 33.0 µM 28% | [11]; at 1.2 µM -30% | [11]; at 3.7 µM -30% | [11]; at 11.0 µM -28% | [11]; at 33.0 µM -23% | [12]; at 1.2 µM -45% | [12]; at 3.7 µM -43% | [12]; at 11.0 µM -30% | [12]; at 33.0 µM 3% | [13]; at 1.2 µM -24% | [13]; at 3.7 µM -46% | [13]; at 11.0 µM -47% | [13]; at 33.0 µM 1% | [14]; [16] 57% | [15]; at 1.2 µM -2% | [15]; at 3.7 µM -18% | [15]; at 11.0 µM -26% | [15]; at 33.0 µM 15%
active: [1]; at 100.0 µM 94% | [2]; at 100.0 µM 92% | [4]; at 100.0 µM 97% | [5]; [17] 99% | [5]; at 50.0 µM 88.9% | [5]; at 100.0 µM 94% | [6]; [16] 77% | [6]; [17] 100% | [6]; at 50.0 µM 90.1% | [6]; at 100.0 µM 96% | [7]; at 100.0 µM 95% | [8]; [17] 88% | [9]; [17] 86% | [10]; [17] 93% | [10]; at 100.0 µM 97% | [11]; at 100.0 µM 94% | [12]; at 100.0 µM 94% | [13]; at 100.0 µM 92% | [14]; [17] 100% | [14]; at 50.0 µM 88.9% | [15]; at 100.0 µM 94%

CN(Cc1cnc2nc(N)nc(N)c2n1)c1ccc(C(=O)NC(CCC(=O)O)C(=O)O)c2ccccc12 (configuration not stated)
active: [1]; at 33.0 µM 90% | [1]; at 100.0 µM 93% | [2]; at 100.0 µM 90% | [3]; at 100.0 µM 79% | [4]; at 100.0 µM 79% | [5]; at 33.0 µM 89% | [5]; [17] 80% | [5]; at 50.0 µM 81.2% | [5]; at 100.0 µM 92% | [6]; at 3.7 µM 72% | [6]; [16] 72% | [6]; at 11.0 µM 92% | [6]; at 33.0 µM 95% | [6]; [17] 94% | [6]; at 50.0 µM 87.2% | [6]; at 100.0 µM 96% | [7]; at 33.0 µM 82% | [7]; at 100.0 µM 91% | [8]; [17] 71% | [8]; at 50.0 µM 72.7% | [10]; [17] 72% | [10]; at 50.0 µM 80.3% | [10]; at 100.0 µM 84% | [11]; at 100.0 µM 78% | [12]; at 100.0 µM 83% | [13]; at 33.0 µM 82% | [13]; at 100.0 µM 85% | [14]; [17] 72% | [15]; at 33.0 µM 79% | [15]; at 100.0 µM 89%
inactive: [1]; at 1.2 µM 16% | [1]; at 3.7 µM 24% | [1]; at 11.0 µM 66% | [2]; at 1.2 µM 12% | [2]; at 3.7 µM 17% | [2]; at 11.0 µM 28% | [2]; at 33.0 µM 69% | [3]; at 1.2 µM 5% | [3]; at 3.7 µM 24% | [3]; at 11.0 µM 41% | [3]; at 33.0 µM 57% | [4]; at 1.2 µM -18% | [4]; at 3.7 µM 1% | [4]; at 11.0 µM 25% | [4]; at 33.0 µM 51% | [5]; at 1.2 µM -2% | [5]; at 3.7 µM 22% | [5]; [16] -4% | [5]; at 11.0 µM 60% | [6]; at 1.2 µM 17% | [7]; at 1.2 µM -2% | [7]; at 3.7 µM 11% | [7]; at 11.0 µM 49% | [8]; [16] 27% | [9]; [16] -6% | [9]; [17] 45% | [9]; at 50.0 µM 35.1% | [10]; at 1.2 µM -5% | [10]; at 3.7 µM -7% | [10]; [16] -49% | [10]; at 11.0 µM 2% | [10]; at 33.0 µM 57% | [11]; at 1.2 µM -50% | [11]; at 3.7 µM -45% | [11]; at 11.0 µM -4% | [11]; at 33.0 µM 39% | [12]; at 1.2 µM 17% | [12]; at 3.7 µM 32% | [12]; at 11.0 µM 42% | [12]; at 33.0 µM 66% | [13]; at 1.2 µM 26% | [13]; at 3.7 µM 36% | [13]; at 11.0 µM 58% | [14]; [16] -13% | [15]; at 1.2 µM 17% | [15]; at 3.7 µM 25% | [15]; at 11.0 µM 38%
